Measured values reported in PubChem BioAssay (NCATS).
Inconclusive results are not listed. The source made the active and inactive calls. Unless noted, calls come from the whole dose curve; as a rule, active = well fitted curve in the direction sought with a large enough effect; inconclusive = small, poorly fitted or top-dose-only effect, or another doubt; inactive = no such curve, though single readings can be large; an effect the other way counts as inactive or inconclusive.

What was measured:
[1] = target: Lysosomal acid glucosylceramidase (Homo sapiens) (UniProt P04062); assay: Glucocerebrosidase-p2 (AID 348; in the data active = potency below about 10 µM; note: potency is the fitted concentration of half-maximal effect); details: purified GBA, blue fluorogenic substrate, 40 min
Lysosomal acid glucosylceramidase (Homo sapiens), sequence (P04062 whole entry, looked up): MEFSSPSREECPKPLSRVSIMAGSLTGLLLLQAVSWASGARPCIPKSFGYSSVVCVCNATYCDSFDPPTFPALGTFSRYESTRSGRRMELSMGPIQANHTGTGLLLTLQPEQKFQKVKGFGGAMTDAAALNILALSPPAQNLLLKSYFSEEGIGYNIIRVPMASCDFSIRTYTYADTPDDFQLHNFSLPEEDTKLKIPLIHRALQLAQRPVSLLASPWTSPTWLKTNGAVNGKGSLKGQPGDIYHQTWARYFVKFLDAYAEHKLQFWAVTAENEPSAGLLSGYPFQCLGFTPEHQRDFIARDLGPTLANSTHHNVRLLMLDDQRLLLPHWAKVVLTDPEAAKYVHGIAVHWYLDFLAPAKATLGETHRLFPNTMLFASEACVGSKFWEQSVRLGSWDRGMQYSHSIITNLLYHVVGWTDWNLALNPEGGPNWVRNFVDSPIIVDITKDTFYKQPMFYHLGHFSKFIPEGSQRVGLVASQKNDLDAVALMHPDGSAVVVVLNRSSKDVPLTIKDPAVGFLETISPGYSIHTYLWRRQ
In short: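 Normal human glucocerebrosidase (0.2 nM) with blue fluorogenic substrate (80 uM final) in citrate/phosphate pH 5.9 with 10mM sodium taurocholate, 0.01% tween-20; 40 min RT, NaOH/glycine stop; fluorescence Ex 365/Em 440; AC50 from a titration from 0.6 nM upwards.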

[2] = AP1 Signaling Pathway (AID 357; active = well fitted curve in either direction with a large enough effect, not every such curve was filed as active;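 note: ME-180 reporter cells stimulated with EGF at its EC50 level; % is set by controls: 0 for no effect and ±100 for the full control effect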); details: ME-180 AP-1-bla reporter, EGF-induced, beta-lactamase ratio, 5 h; at 7.69 µM (top of the series) unless noted
In short: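 AP-1-bla ME-180 cells, Opti-MEM + 0.5% dialyzed FBS, plated overnight 37 °C. Cpd titration + EC50 EGF, 5 h 37 °C. CCF4 2.5 h RT; ex 405, em 460/530 ratio → %activity, AC50.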

[3] = target: Cytochrome P450 1A2 (Homo sapiens) (UniProt P05177); assay: p450-cyp1a2 (AID 410; calls by dose curve; note: potency is the fitted concentration of half-maximal effect); details: recombinant CYP1A2, luciferin-ME demethylation, luminescence; series mostly up to 57 µM
Cytochrome P450 1A2 (Homo sapiens), sequence (P05177 whole entry, looked up): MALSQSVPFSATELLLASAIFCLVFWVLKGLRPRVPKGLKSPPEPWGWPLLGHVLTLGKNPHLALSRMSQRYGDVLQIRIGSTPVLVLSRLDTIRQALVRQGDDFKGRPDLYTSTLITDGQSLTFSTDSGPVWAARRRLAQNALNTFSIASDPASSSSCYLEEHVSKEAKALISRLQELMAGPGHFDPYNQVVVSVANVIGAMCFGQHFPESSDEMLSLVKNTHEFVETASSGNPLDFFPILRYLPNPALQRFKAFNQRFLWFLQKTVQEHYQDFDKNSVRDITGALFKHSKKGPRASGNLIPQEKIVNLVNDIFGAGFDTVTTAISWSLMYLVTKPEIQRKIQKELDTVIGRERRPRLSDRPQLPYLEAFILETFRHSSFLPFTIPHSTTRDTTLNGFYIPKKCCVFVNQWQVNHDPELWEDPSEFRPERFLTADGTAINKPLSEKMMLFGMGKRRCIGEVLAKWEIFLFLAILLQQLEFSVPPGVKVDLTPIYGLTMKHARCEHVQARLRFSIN
In short: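 O-Demethylation of luciferin 6' methyl ether by human CYP1A2 is monitored as luciferase luminescence. Substrate sits at Km (100uM); enzyme is 20nM. Values are scaled to 57 uM furafylline as maximal inhibition.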

[4] = NFAT Signaling Pathway (AID 444; active = well fitted curve in either direction with a large enough effect, not every such curve was filed as active;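 note: carbachol stimulus at about its EC50 of 1 µM final; % is set by controls: 0 for no effect and ±100 for the full control effect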); details: Jurkat NFAT-bla M1, carbachol, beta-lactamase ratio, 5 h; at 7.69 µM (top of the series) unless noted
In short: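 Jurkat cells carrying an NFAT-driven β-lactamase reporter and co-transfected muscarinic M1 receptor were treated with compound plus carbachol (1 uM final, an EC50 level) for 5 h at 37 °C. CCF4 loading followed for 1 h at RT; 460/530 nm ratio gave %activity.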

[5] = Stat Signaling Pathway (AID 446; active = well fitted curve in either direction with a large enough effect, not every such curve was filed as active;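 note: ME-180 cervical cancer cells given 40 pM IL-6 alongside compound; SIE-controlled beta-lactamase reporter measured as 460/530 nm FRET emission ratio; % is set by controls: 0 for no effect and ±100 for the full control effect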); details: ME-180 (cervical carcinoma) SIE beta-lactamase reporter, IL-6 stimulated, 5 h; at 7.69 µM (top of the series) unless noted
In short: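 Emission at 460 and 530 nm (excitation 405 nm) reports SIE-controlled beta-lactamase in ME-180 cells. Cells received compound with 40 pM IL-6 for 5 hrs at 37 C; data scaled between 300 pM IL-6 and 125 nM JAK-inhibitor controls.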

[6] = target: Glucocorticoid receptor (Homo sapiens) (UniProt P04150); assay: GR-GFP Redistribution (AID 450;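 active = compounds whose dose series gives a full or clear partial fitted curve of increased nuclear translocation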; note: potency is the fitted concentration of half-maximal effect); details: U2OS GR-GFP nuclear translocation, laser cytometry, 2 h
Glucocorticoid receptor (Homo sapiens), sequence (P04150 whole entry, looked up, the tested form may be a part): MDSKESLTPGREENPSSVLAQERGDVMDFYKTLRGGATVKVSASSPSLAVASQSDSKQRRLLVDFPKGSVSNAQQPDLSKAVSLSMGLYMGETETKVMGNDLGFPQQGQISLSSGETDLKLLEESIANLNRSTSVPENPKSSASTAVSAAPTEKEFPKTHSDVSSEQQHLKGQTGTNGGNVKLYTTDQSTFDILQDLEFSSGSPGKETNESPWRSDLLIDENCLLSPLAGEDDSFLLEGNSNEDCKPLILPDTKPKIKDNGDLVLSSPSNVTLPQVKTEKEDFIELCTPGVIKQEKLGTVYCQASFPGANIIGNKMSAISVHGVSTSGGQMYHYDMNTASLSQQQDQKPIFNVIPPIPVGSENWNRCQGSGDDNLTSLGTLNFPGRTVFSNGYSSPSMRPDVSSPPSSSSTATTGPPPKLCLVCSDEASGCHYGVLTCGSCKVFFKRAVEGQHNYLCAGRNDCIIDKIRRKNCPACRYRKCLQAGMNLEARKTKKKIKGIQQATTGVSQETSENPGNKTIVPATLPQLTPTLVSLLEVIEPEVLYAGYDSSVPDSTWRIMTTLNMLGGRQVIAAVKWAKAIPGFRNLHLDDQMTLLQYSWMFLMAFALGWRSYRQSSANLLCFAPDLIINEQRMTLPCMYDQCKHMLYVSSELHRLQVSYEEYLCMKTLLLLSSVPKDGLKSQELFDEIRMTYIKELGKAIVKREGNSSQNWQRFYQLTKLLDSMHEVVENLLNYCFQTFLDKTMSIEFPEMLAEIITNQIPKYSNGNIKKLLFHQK

[7] = target: Glucocorticoid receptor (Homo sapiens) (UniProt P04150); assay: GR-EFC Redistribution (AID 451; calls by dose curve; note: potency is the fitted concentration of half-maximal effect); details: CHO-K1 GR-EFC translocation, beta-gal luminescence, 2 h
In short: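 CHO-K1 cells stably expressing nuclear-localized β-gal enzyme acceptor and GR fused C-terminally to the enzyme donor fragment; ligand-driven nuclear translocation restores β-gal by complementation. Compounds titrated up to 46 uM final, 2 h at 37 °C; luminescence read.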

[8] = target: Mitogen-activated protein kinase 10 (Mus musculus) (UniProt Q61831); assay: JNK3 AlphaScreen Assay (AID 530; active = well fitted curve in either direction with a large enough effect, not every such curve was filed as active;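 note: kinase came from lysate of stimulated human HepG2 cells; signal reports phosphorylation of biotinylated GST-cJun 1-79 at Ser73 with 10 µM ATP; % is set by controls: 0 for no effect and ±100 for the full control effect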); details: JNK3 lysate, c-Jun phosphorylation; series mostly up to 57.1 µM
In short: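 Phosphorylation of biotinylated GST-cJun(1-79) at Ser73 is measured by AlphaScreen proximity luminescence. Enzyme is JNK3 in HepG2 lysates activated with interleukin-1beta and tumor necrosis factor alpha; ATP is 10 uM final.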

[9] = target: 3',5'-cyclic-AMP phosphodiesterase 4B (Homo sapiens) (UniProt Q07343); assay: qHTS Assay for Inhibitors of PDE-IV (AID 607; active = well fitted activation curve with a large enough effect in the main read-out, with a control signal flat, not every such curve was filed as active; note: % of control where 0% means no effect); details: HEK293 ACTOne CNG channel cells, membrane potential fluorescence; series mostly up to 22.9 µM
3',5'-cyclic-AMP phosphodiesterase 4B (Homo sapiens), sequence (Q07343 whole entry, looked up): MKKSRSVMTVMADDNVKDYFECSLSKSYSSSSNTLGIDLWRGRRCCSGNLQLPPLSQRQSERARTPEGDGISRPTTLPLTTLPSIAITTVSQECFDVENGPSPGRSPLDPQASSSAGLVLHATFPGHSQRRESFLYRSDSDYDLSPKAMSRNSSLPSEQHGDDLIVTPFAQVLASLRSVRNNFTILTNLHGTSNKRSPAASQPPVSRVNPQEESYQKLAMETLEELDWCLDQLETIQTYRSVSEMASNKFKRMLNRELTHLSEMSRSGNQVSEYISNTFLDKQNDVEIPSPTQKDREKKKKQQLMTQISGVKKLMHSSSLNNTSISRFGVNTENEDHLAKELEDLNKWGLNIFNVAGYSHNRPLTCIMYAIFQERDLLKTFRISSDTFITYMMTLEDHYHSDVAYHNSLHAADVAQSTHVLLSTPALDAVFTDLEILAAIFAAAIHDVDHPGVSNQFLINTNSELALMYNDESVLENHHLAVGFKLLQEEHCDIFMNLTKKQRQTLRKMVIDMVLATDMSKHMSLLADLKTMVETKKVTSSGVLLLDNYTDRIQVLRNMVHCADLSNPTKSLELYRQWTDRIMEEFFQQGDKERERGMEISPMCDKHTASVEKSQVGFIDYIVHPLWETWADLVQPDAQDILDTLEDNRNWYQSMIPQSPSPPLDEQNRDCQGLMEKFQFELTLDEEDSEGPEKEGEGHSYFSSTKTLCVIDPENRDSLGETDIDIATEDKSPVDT
In short: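 The readout is membrane depolarisation from a cAMP-sensing CNG channel, detected with a potential dye at ex 535/em 590. Cells were HEK293-derived (endogenous PDE-IV) at 1000 cells/well, titrated up to 22.9 uM final.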

[10] = target: Cytochrome P450 3A4 (Homo sapiens) (UniProt P08684); assay: qHTS Assay for Activators of Cytochrome P450 3A4 (AID 885); details: recombinant CYP3A4, Luciferin-PPXE luminescence, 60 min; series mostly up to 57.1 µM; note: nearly all actives have a fitted effect of over 65% in size; note: potency is the fitted concentration of half-maximal effect
Cytochrome P450 3A4 (Homo sapiens), sequence (P08684 whole entry, looked up): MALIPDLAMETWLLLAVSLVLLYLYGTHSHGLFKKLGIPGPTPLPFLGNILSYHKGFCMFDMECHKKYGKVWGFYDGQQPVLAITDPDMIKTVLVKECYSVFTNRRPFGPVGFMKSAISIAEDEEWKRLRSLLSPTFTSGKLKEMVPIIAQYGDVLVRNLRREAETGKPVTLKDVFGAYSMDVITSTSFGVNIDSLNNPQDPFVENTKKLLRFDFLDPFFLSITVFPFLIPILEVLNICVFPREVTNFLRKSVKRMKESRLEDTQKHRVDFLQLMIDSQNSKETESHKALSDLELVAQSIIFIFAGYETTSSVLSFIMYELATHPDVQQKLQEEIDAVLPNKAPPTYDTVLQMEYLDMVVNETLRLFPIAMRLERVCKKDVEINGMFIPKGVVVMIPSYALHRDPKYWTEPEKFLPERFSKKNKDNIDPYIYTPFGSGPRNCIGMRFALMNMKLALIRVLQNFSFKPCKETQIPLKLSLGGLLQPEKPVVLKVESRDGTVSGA
In short: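 Activators are scored by enhanced luminescence from CYP3A4 conversion of luciferin-PPXE (25uM, equal to KM) to luciferin, after 60 min at RT with an NADPH-regenerating system.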

[11] = qHTS Assay for Lipid Storage Modulators (AID 1519; calls by dose curve); details: Drosophila S3 cells, BODIPY lipid droplet/cell ratio, laser cytometry, cells loaded with oleic acid; for activity change, negative = inhibition: at 57.5 µM (top of the series)
In short: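 Cells seeded at 5,000 per well were treated with compounds over a concentration series and loaded with oleic acid (400 uM, as added). Lipid droplet fluorescence (488 nm excitation, 500-530 nm channel) was read by laser-scanning cytometry and normalized to 20 uM Triacsin C.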

[12] = target: Dual specificity protein kinase CLK4 (Homo sapiens) (UniProt Q9HAZ1); assay: qHTS Assay for Inhibitors of CDC-like Kinase 4 (Kinase-Glo Assay) (AID 1770); details: recombinant Clk4, Kinase-Glo ATP depletion luminescence; series mostly up to 66.7 µM; note: % is set by controls: 0 for no effect and ±100 for the full control effect; nearly all actives have a fitted effect of over 65% in size
Dual specificity protein kinase CLK4 (Homo sapiens), sequence (Q9HAZ1 whole entry, looked up): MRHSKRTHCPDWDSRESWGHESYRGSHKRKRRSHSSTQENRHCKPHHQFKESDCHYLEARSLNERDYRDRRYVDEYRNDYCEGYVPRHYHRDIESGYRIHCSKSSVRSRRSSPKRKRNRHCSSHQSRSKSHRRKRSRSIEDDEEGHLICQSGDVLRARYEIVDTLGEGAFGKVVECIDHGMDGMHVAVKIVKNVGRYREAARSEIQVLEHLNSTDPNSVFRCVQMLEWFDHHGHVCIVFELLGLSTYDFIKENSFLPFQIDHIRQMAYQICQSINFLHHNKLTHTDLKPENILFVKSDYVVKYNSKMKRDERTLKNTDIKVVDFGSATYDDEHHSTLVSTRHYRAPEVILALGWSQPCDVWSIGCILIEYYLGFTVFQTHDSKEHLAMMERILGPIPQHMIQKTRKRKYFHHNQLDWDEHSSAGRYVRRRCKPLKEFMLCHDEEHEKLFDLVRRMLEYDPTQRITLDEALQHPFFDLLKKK
In short: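 Clk4 25 nM, RS peptide 100 uM, ATP 1 uM, pH 7.5 Tris, 10 mM MgCl2, 2.5 mM DTT; 4.5 h RT; ATP depletion read by Kinase-Glo luminescence.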

[13] = target: Dual specificity protein kinase CLK4 (Homo sapiens) (UniProt Q9HAZ1); assay: qHTS Assay for Inhibitors of CDC-like Kinase 4 (ADP-Glo Assay) (AID 1771); details: recombinant CLK4, ADP-Glo luminescence; series mostly up to 80 µM; note: % is set by controls: 0 for no effect and ±100 for the full control effect; nearly all actives have a fitted effect of over 70% in size
In short: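 Compounds are pin-transferred onto substrate mix (100 uM RS peptide, 1 uM ATP), then 25 nM Clk4 is added. After 1 hr at room temperature, ADP-Glo reagent runs 45 min, detection reagent 30 min, then luminescence is read.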

[14] = target: Dual specificity protein kinase CLK4 (Homo sapiens) (UniProt Q9HAZ1); assay: qHTS Assay for Inhibitors of CDC-like Kinase 4 (ADP-FP Assay) (AID 1795); details: Transcreener ADP fluorescence polarization; series mostly up to 50 µM;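 note: recombinant human CLK4 phosphorylating RS repeat peptide at 1 µM ATP; % is set by controls: 0 for no effect and ±100 for the full control effect; nearly all actives have a fitted effect of over 60% in size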
In short: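 Kinase activity was followed as ADP output, converted from fluorescence polarization with a calibration curve. Reactions ran one hour at low ATP (1 uM) with RS peptide substrate.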

[15] = target: Ubiquitin carboxyl-terminal hydrolase 1 (Homo sapiens) (UniProt O94782); assay: Inhibitors of USP1/UAF1: Pilot qHTS (AID 504865); details: purified USP1/UAF1, Ub-rhodamine cleavage fluorescence; series mostly up to 54.9 µM;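 note: rhodamine fluorescence freed from ubiquitin-rhodamine substrate followed over time; top concentration of the series differs between compounds; % is set by controls: 0 for no effect and ±100 for the full control effect; nearly all actives have a fitted effect of over 35% in size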
Ubiquitin carboxyl-terminal hydrolase 1 (Homo sapiens), sequence (O94782 whole entry, looked up): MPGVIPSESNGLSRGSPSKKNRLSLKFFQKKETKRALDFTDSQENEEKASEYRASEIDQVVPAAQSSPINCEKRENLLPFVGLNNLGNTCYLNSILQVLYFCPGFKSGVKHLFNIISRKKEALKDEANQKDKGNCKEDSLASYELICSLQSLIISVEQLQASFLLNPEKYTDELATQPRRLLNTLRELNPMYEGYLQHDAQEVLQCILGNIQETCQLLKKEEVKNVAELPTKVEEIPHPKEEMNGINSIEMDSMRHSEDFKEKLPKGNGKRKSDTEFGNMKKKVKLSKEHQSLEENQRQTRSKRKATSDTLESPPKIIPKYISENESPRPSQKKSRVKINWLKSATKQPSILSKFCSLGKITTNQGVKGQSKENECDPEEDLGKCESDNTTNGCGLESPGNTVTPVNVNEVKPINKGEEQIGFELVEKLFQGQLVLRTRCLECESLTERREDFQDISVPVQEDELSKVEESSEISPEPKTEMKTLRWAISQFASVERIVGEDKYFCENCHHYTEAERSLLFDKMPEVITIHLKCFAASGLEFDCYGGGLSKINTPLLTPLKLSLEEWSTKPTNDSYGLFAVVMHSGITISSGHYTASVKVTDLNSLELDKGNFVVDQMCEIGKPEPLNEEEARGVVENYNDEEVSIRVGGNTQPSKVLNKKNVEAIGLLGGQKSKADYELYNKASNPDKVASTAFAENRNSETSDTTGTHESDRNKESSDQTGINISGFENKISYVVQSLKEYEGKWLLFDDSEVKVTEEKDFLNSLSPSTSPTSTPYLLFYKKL
In short: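 Enzyme-free wells gave the negative control, while test wells held 1nM USP1/UAF1 preincubated with compound for 15 min at room temperature. Ub-Rho at 150nM final started the reaction, and fluorescence at 480/540 nm was recorded kinetically.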

[16] = Primary qHTS for small molecule stabilizers of the endoplasmic reticulum resident proteome: Secreted ER Calcium Modulated Protein (SERCaMP) assay (AID 1508630); details: SH-SY5Y GLuc-SERCaMP (Gaussia luciferase released on ER calcium loss) secretion, thapsigargin, luminescence; series mostly up to 38.4 µM; note: % is set by controls: 0 for no effect and ±100 for the full control effect
In short: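 The SH-SY5Y reporter protocol was run at 3 concentrations up to 38.3 uM (primary) or 11 concentrations (follow-up): 16 h compound, 100 nM thapsigargin for 4 h, then extracellular luciferase luminescence.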

[17] = target: Cytochrome P450 3A4 (Homo sapiens) (UniProt P08684); assay: qHTS Assay for Inhibitors and Substrates of Cytochrome P450 3A4 (AID 884); details: recombinant CYP3A4, Luciferin-PPXE luminescence; series mostly up to 57.1 µM; note: % is set by controls: 0 for no effect and ±100 for the full control effect; nearly all actives have a fitted effect of over 50% in size
In short: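 Luminescent readout of luciferin produced by CYP3A4 (20 nM) dealkylation of Luciferin-PPXE, 25 uM (its KM). NADPH-driven reaction ran 60 min at RT after 10 min compound preincubation; data scaled to 57 uM ketoconazole as 100% inhibition.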

[18] = measured here: cell count channel max response
[19] = measured here: lipid channel max response

Cn1cc(-c2nc3cnc(N4CCOCC4)nc3n(C3CC3)c2=O)c2ccccc21
23.9%: max response [11, 19]
inactive: Potency [1] > 11.4 µM | activity change, negative = inhibition [2] -18.1% | activity change, negative = inhibition [4] -15.3% | activity, negative = inhibition [5] 11.5% | Potency [6] > 9.22 µM | Potency [7] > 46 µM | outcome [8] | Potency [9] | Potency [10] | activity change, negative = inhibition [11] 8.36% | Potency [12] | Potency [13] | Potency [14] | Potency [15] | Potency [16]
active: Potency [3] 3.16 µM
17.1%: max response [11, 18]

O=c1c(-c2ccc(F)c(F)c2)nc2cncnc2n1C1CC1
active: Potency [3] 0.1 µM
20.3%: max response [11, 18]
27.4%: max response [11, 19]
inactive: Potency [1] > 11.4 µM | activity change, negative = inhibition [2] 3.77% | activity change, negative = inhibition [4] 7.2% | activity, negative = inhibition [5] -6.38% | Potency [6] > 9.22 µM | Potency [7] > 46 µM | outcome [8] | Potency [9] | Potency [10] | activity change, negative = inhibition [11] 8.82% | Potency [12] | Potency [13] | Potency [14] | Potency [15] | Potency [16]

NCCn1c(=O)c(CCc2ccccc2)nc2cncnc21
active: Potency [3] 12.6 µM
inactive: Potency [1] > 11.4 µM | activity change, negative = inhibition [2] -1.99% | activity change, negative = inhibition [4] -4.68% | activity, negative = inhibition [5] -4.77% | Potency [6] > 9.22 µM | Potency [7] > 46 µM | outcome [8] | Potency [9] | Potency [10] | activity change, negative = inhibition [11] 4.81% | Potency [12] | Potency [13] | Potency [14] | Potency [15] | Potency [16]
26.7%: max response [11, 18]
29.9%: max response [11, 19]

COc1cccc(Nc2ncc3nc(-c4ccc(F)cc4)c(=O)n(C)c3n2)c1
inactive: Potency [1] > 11.4 µM | activity change, negative = inhibition [2] -6.29% | activity change, negative = inhibition [4] -16.4% | activity, negative = inhibition [5] -6.63% | Potency [6] > 9.22 µM | Potency [7] > 46 µM | outcome [8] | Potency [9] | activity change, negative = inhibition [11] 5.16% | Potency [12] | Potency [13] | Potency [14] | Potency [16]
25.1%: max response [11, 19]
active: Potency [3] 3.16 µM
19%: max response [11, 18]

O=c1cnc2cncnc2n1Cc1ccccc1
15%: max response [11, 18]
14%: max response [11, 19]
active: Potency [3] 25.1 µM
inactive: Potency [1] > 11.4 µM | activity change, negative = inhibition [2] -12.8% | activity change, negative = inhibition [4] -13.5% | activity, negative = inhibition [5] -12.1% | Potency [6] > 9.22 µM | Potency [7] > 46 µM | outcome [8] | Potency [10] | activity change, negative = inhibition [11] 0.677% | Potency [12] | Potency [13] | Potency [14] | Potency [15] | Potency [16]

CN1CCN(c2ncc3nc(CCc4ccccc4)c(=O)n(C4CC4)c3n2)CC1
14.9%: max response [11, 19]
15.9%: max response [11, 18]
active: Potency [3] 12.6 µM
inactive: Potency [1] > 11.4 µM | activity change, negative = inhibition [2] 10.3% | activity change, negative = inhibition [4] 15.1% | activity, negative = inhibition [5] -7.8% | Potency [6] > 9.22 µM | Potency [7] > 46 µM | outcome [8] | Potency [9] | Potency [10] | activity change, negative = inhibition [11] 1.8% | Potency [12] | Potency [13] | Potency [14] | Potency [15] | Potency [16]

CNc1cc(-c2ccccc2C(F)(F)F)ncn1
active: Potency [3] 15.8 µM | Potency [10] 15.8 µM
inactive: Potency [1] > 11.4 µM | activity change, negative = inhibition [2] 4.62% | activity change, negative = inhibition [4] 1.13% | activity, negative = inhibition [5] 7.97% | Potency [6] > 46 µM | Potency [7] > 46 µM | outcome [8] | Potency [9] | Potency [17] | activity change, negative = inhibition [11] 1.87% | Potency [12] | Potency [13] | Potency [14] | Potency [15] | Potency [16]
21.4%: max response [11, 18]
21.2%: max response [11, 19]

Cc1cnc(CNc2ccnc(-c3c(C)noc3C)n2)cn1
active: Potency [3] 12.6 µM
inactive: Potency [1] > 11.4 µM | activity change, negative = inhibition [2] 1.51% | activity change, negative = inhibition [4] 10.3% | activity, negative = inhibition [5] 1.5% | Potency [6] > 46 µM | Potency [7] > 46 µM | outcome [8] | Potency [9] | Potency [10] | activity change, negative = inhibition [11] 7.48% | Potency [12] | Potency [13] | Potency [14] | Potency [15] | Potency [16]
24.6%: max response [11, 18]
37.5%: max response [11, 19]

Cn1c(=O)c(-c2cccs2)nc2cnc(N3CCOCC3)nc21
active: Potency [3] 5.01 µM
16.5%: max response [11, 19]
14.1%: max response [11, 18]
inactive: Potency [1] > 11.4 µM | activity change, negative = inhibition [2] -14% | activity change, negative = inhibition [4] -9.83% | activity, negative = inhibition [5] -4.84% | Potency [6] > 9.22 µM | Potency [7] > 46 µM | outcome [8] | Potency [9] | activity change, negative = inhibition [11] 5.09% | Potency [12] | Potency [13] | Potency [14] | Potency [15] | Potency [16]

COc1cccc(Cn2c(=O)c(-c3cccs3)nc3cnc(N(C)C)nc32)c1
27.3%: max response [11, 19]
active: Potency [3] 15.8 µM
inactive: Potency [1] > 11.4 µM | activity change, negative = inhibition [2] -9.34% | activity change, negative = inhibition [4] 23.2% | activity, negative = inhibition [5] 11.2% | Potency [6] > 9.22 µM | Potency [7] > 46 µM | outcome [8] | Potency [9] | Potency [10] | activity change, negative = inhibition [11] 3.91% | Potency [12] | Potency [13] | Potency [14] | Potency [15] | Potency [16]
25.6%: max response [11, 18]
